Assay outcomes deposited in PubChem BioAssay by Broad Institute.
In the library only some 3.1% were active in any assay of this set; here they are far more common.
miR122 inh – miR-122 Renilla sensor signal increase in Huh7, primary screen, miR-122 inhibitor project, cell-based, single point, plate reader | Huh7 miR-122 Renilla luciferase sensor, 48 h; neutral wells = 0, positive control = 100 | activation (reporter increase), % at 12.5 µM | 340,000 tested, 0.3% active | AID 602342, 2012;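 active means mean replicate activation score at least 90 and every replicate individually at or above 90; inconclusive means only one of the two criteria met; inactive means neither criterion met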;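 further: higher luciferase means less miR-122 activity so hits act as miR-122 inhibitors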
PAX8 reporter – inhibitors of PAX8-driven TPO luciferase reporter, primary screen, RMG-I cells, single concentration; SteadyGlo, 24 h; 360,000 tested, 1.2% active; inhibition, % at 12.6 µM; AID 652154, 2013;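 active means mean replicate inhibition at least 60% with every replicate also reaching 60%; inconclusive means only one of the two criteria is met; inactive means mean below 60% and not all replicates reaching 60%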;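 further: luciferase light reporting Pax8 driven TPO promoter activity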
C2C12 statin – suppressors of statin myotoxicity in C2C12 myotubes, primary screen, cell-based, single point, plate reader; AID 602340, 2012; rescue of ATP level, % at 7.49 µM; 330,000 tested, 0.78% active; C2C12 myotubes + simvastatin, ATP luminescence, 48 h; scaled: DMSO 0, geranylgeraniol control 100;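 active means mean ATP rescue above about 67%, or every replicate alone reaching that limit, limit read from the data, passing the limit was not always enough; inconclusive means no clear call, values can overlap the other calls; inactive means mean under the limit and some replicate under it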;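 further: myotubes were challenged with 10 µM simvastatin during compound exposure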
HIV Env fusion – inhibitors of HIV-1 Env-driven cell-cell fusion, primary screen, HeLa-JRFL effector, CEM21 target cells, luciferase; inhibition, % at 12.3 µM; 360,000 tested, 1.1% active;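 active means mean replicate inhibition score of at least 50 and every replicate individually at or above 50; inconclusive means only one of the two criteria met; inactive means mean below 50 and not all replicates reaching 50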
EWS-Fli block – EWS/Fli-driven NR0B1 reporter inhibitors, primary screen, A673 cells, NR0B1 luciferase, luminescence, MLPCN library. inhibition, % at 12.6 µM. viability-normalised. 350,000 tested, 0.67% active;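 active means mean inhibition of at least 50% after viability correction, with every replicate also passing that limit; inconclusive means mean reaches 50% but only one of two replicates passes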;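 further: firefly luciferase signal divided by Alamar Blue viability fluorescence both relative to DMSO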
INS-1E GSIS act – GLuc luminescence reporter in INS-1E cells, primary screen for activators of glucose-dependent secretion of insulin. INS-1E GLuc reporter insulin secretion, 2-3 h. activation, % at 16.6 µM. 370,000 tested, 0.61% active;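 active means lowest replicate activation of at least 40%, so every replicate reaches that level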
A number is an active result; . = inactive; ? = inconclusive; / = no result shown; [ ] = another dose, or the depositor's remark.

SMILES | miR122 inh | PAX8 reporter | C2C12 statin | HIV Env fusion | EWS-Fli block | INS-1E GSIS act
CCOc1ccccc1CNC(=O)C1CCN(c2nnc(C)c3c(C)n(-c4ccc(C)cc4)nc23)CC1 | . | 79 | . | . | 59 | .
O=C(C[C@H]1C[C@@H]2c3cc(NC(=O)C4CCOCC4)ccc3O[C@@H]2[C@H](CO)O1)NCc1ccccc1 | . | . | . | 83[16.7 µM] | . | .
N#Cc1cccc(-n2nnnc2-c2ccc3c(c2)OCO3)c1 | . | . | / | . | / | /
CCOc1ccc(CN(C)C(=O)CCc2ccc(S(=O)(=O)N3CCCCCC3)cc2)cc1 | . | . | . | 65 | . | .
Cc1nnc(NC(=O)C2c3ccccc3Oc3ccccc32)s1 | . | / | . | / | / | /
Cc1noc(C)c1NC(=O)Nc1cccc2c1O[C@H](CN(C)S(=O)(=O)c1cccs1)[C@@H](C)CN([C@@H](C)CO)C2=O | . | / | . | / | . | .
CC1=C(C)/C(=N\OS(=O)(=O)c2ccc(C)cc2)C=CC1=O | / | 63 | / | . | / | 225
COc1cc(OC)cc(-c2cc(N)n(S(=O)(=O)c3cccc4nsnc34)n2)c1 | / | . | / | . | . | .
Cc1cc(C(=O)Nc2cccc3c2O[C@@H](CN(C)Cc2ccc(C(F)(F)F)cc2)[C@H](C)CN([C@@H](C)CO)C3=O)n(C)n1 | . | . | . | . | . | .
CC(=O)N1CCc2cc(S(=O)(=O)Nc3ccc(C)cc3)ccc21 | . | . | . | . | . | .
CCCNc1nc2c(c(=O)[nH]c(=O)n2C)n1Cc1ccc(F)cc1 | . | . | . | . | . | .
Cc1cccc(C(C)C)c1NC(=O)COC(=O)c1cccc(S(=O)(=O)N2CCc3ccccc3C2)c1 | / | . | / | . | / | 121
Cc1ccc(S(=O)(=O)Nc2ccc3c(c2)C(=O)N([C@@H](C)CO)C[C@@H](C)[C@@H](CN(C)C)OCCCC[C@H](C)O3)cc1 | . | 86.8 | . | . | . | .
O=S(=O)(NC1CCCCCC1)c1cccc(Cl)c1 | / | / | . | . | . | .
CN(C)CC(=O)N[C@H]1CC[C@@H](CCn2cc(C3CC3)nn2)O[C@H]1CO | / | . | . | . | . | .
O=C(N/N=C/c1cccnc1)c1cccc(Cl)c1 | . | . | . | . | . | .
COc1ccccc1OCCNS(=O)(=O)c1ccc2oc3ccccc3c2c1 | / | . | / | 58 | . | .
C[C@@H]1CCCCO[C@@H](CN(C)S(=O)(=O)c2ccccc2)[C@@H](C)CN([C@@H](C)CO)C(=O)c2cc(NC(=O)c3ccncc3)ccc2O1 | . | . | / | . | . | .
COCC(=O)N1C[C@@H]2[C@H](c3ccccc31)[C@@H](CO)N2C(=O)Nc1ccccc1F | . | . | . | / | . | .
Nc1ccc(-c2nc3ccccc3s2)cn1 | . | . | . | . | . | .
COc1ccc(-c2noc(CCCC(=O)NCCc3ccccc3)n2)cc1OC | . | . | 151 | . | / | .
C[C@@H]1CCCCO[C@@H](CN(C)Cc2ccc(Cl)c(Cl)c2)[C@@H](C)CN([C@H](C)CO)C(=O)c2cc(NS(=O)(=O)c3ccc(F)cc3)ccc2O1 | . | . | / | . | . | .
Cn1c(/C(C#N)=C/c2cccc(O)c2)nc2ccccc21 | . | . | . | . | . | .
COc1cccc(-c2ccc([C@H]3[C@@H](CO)N(C(=O)c4ccccn4)[C@H]3C#N)cc2)c1 | / | 83 | . | . | . | .
COc1cc(CCC(=O)OCc2nnc(-c3ccccc3)o2)cc(OC)c1OC | . | / | 104 | / | / | /
SMILES | miR122 inh | PAX8 reporter | C2C12 statin | HIV Env fusion | EWS-Fli block | INS-1E GSIS act
NC(CC(=O)O)c1cccc(OCc2ccccc2)c1 (stereo not drawn) | . | / | 66 | / | / | /
C[C@@H]1CN([C@@H](C)CO)C(=O)Cc2cc(NC(=O)Nc3ccc(C(F)(F)F)cc3)ccc2O[C@H]1CN(C)S(=O)(=O)c1ccc(F)cc1 | . | 94.3 | . | . | . | .
COc1ccc(NC(=O)N(C)C[C@@H]2Oc3ccc(NC(=O)CCC(F)(F)F)cc3C(=O)N([C@H](C)CO)C[C@@H]2C)cc1 | . | . | . | . | . | .
Cc1noc(C)c1CSc1nc2ccccc2c(=O)n1-c1ccc(Cl)cc1 | . | / | . | 62 | / | .
C=CCSc1nc2ccccc2n1C(=O)/C=C/c1cc(OC)c(OC)c(OC)c1 | . | / | / | / | 67 | .
CCOc1cccc(C2C(C(=O)c3ccco3)=C(O)C(=O)N2Cc2ccncc2)c1 (stereo not drawn) | . | / | 122 | / | / | /
C[C@@H]1CN([C@@H](C)CO)C(=O)Cc2cc(NS(=O)(=O)c3ccc(Cl)cc3)ccc2O[C@@H]1CN(C)CC1CCCCC1 | . | 106 | . | . | . | .
CCCCCCCNC(=O)C1(CC2CC(c3ccc(Cl)cc3)=NO2)CCN(C(=O)OC(C)(C)C)CC1 (stereo not drawn) | . | . | 121 | . | . | .
Cc1nn(Cc2ccc(Cl)cc2)c(C)c1NC(=O)c1cc(-c2ccc3c(c2)OCO3)on1 | . | / | / | . | / | /
O=C(CC1CC1)Nc1ccc2c(c1)[C@H]1C[C@@H](CC(=O)N3CCCCC3)O[C@H](CO)[C@H]1O2 | . | . | . | . | . | .
O=C(NCCc1c[nH]c2ccccc12)c1cc([N+](=O)[O-])cc([N+](=O)[O-])c1 | . | . | . | . | . | .
CCOC(=O)CSC1=C(C#N)C(c2ccc3c(c2)OCO3)CC(=O)N1 (stereo not drawn) | . | . | / | . | / | .
COc1ccc(F)cc1-c1cc(NC=O)c2ncc(-c3cc(OC)c(OC)c(OC)c3)n2c1 | . | 90 | . | . | 60 | .
COc1cc(-c2cc(NC=O)c3ncc(-c4ccc(C(C)=O)cc4)n3c2)cc(OC)c1OC | . | . | . | . | . | .
CC(C)NC(=O)C1(C)CCN1Cc1ccc(C(F)(F)F)cc1 (stereo not drawn) | / | . | . | . | . | .
